Experimental data as given in PubChem BioAssay (EPA / NIEHS).
Inconclusive results are not listed. The source made the active and inactive calls. Rule for the calls, unless noted: active = hit-call score of the fitted dose curve at least 0.9, where 1 is the maximum; inactive = score below 0.9.

How the values were obtained:
[1] = target: Paired box protein Pax-6 (Homo sapiens) (UniProt P26367); assay: ATG_Pax6_CIS: Attagene CIS-FACTORIAL HepG2 Assay for human Paired Box 6 (PAX6) (AID 2282956); settings: HepG2 CIS-FACTORIAL PAX6 reporter transcription, RNA readout; actives raise or lower the signal
Sequence of Paired box protein Pax-6 (Homo sapiens) (P26367 whole entry, looked up): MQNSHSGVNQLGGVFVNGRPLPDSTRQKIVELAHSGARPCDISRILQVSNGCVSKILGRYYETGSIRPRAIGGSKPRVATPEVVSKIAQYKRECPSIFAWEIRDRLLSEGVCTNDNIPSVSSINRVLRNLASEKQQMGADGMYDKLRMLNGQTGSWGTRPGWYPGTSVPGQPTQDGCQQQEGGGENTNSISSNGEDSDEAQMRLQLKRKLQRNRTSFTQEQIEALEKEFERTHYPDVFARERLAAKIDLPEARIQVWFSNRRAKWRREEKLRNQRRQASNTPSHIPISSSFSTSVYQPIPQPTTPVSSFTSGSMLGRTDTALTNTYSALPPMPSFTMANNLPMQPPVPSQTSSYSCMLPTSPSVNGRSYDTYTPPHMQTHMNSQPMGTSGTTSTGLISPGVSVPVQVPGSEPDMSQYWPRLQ
Procedure, shortened: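 Readout: reporter transcript fluorescence after RT-PCR and capillary electrophoresis. Cells: HepG2, transiently transfected with cis-regulated MRTUs. Exposure 24 h. Gain or loss of signal fitted bidirectionally relative to DMSO.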

[2] = ATG_PXRE_CIS: Attagene CIS-FACTORIAL HepG2 Assay for human Pregnane X Receptor Element (PXRE) (AID 2282957); settings: HepG2 Attagene CIS-FACTORIAL PXRE reporter, mRNA; actives raise or lower the signal
Procedure, shortened: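 Endogenous transcription factor activity in HepG2 was gauged through induction of reporter mRNA driven by a cis-regulating promoter element, sampled 24 h post-treatment. Activity was fitted in both directions against DMSO negative control.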

[3] = ATG_PPRE_CIS: Attagene CIS-FACTORIAL HepG2 Assay for human Peroxisome Proliferator-activated Response Element (PPRE) (AID 2282958); settings: HepG2 PPRE cis-element reporter, Attagene transcription factor profiling; actives raise or lower the signal
Procedure, shortened: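 In this cell-based multiplex, a PPRE cis element drives a reporter sequence in transiently transfected HepG2 cells. Following 24 h treatment, labeled cDNA amplicons are sized and quantified by capillary electrophoresis, with DMSO defining baseline.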

[4] = ATG_RORE_CIS: Attagene CIS-FACTORIAL HepG2 Assay for human RAR-related Orphan Receptor Element (RORE) (AID 2282959); settings: HepG2 Attagene cis-factorial RORE reporter, mRNA; actives raise or lower the signal
Procedure, shortened: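 Endogenous factor activity at a cis response element is read as reporter transcript levels in HepG2 cells, 24 h post-dose. Transcripts are quantified by RT-PCR with capillary electrophoresis, and data fitted in both directions against DMSO.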

[5] = ATG_Sox_CIS: Attagene CIS-FACTORIAL HepG2 Assay for human SRY-box transcription factor (SOX) (AID 2282960); settings: HepG2 Attagene cis-factorial SOX reporter, mRNA; actives raise or lower the signal
Procedure, shortened: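 Measures mRNA induction of a SOX1-associated reporter in HepG2 after 24 h dosing. Fluorescently labelled RT-PCR fragments are separated by capillary electrophoresis, and gain or loss relative to DMSO control is fitted.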

[6] = target: Transcription factor Sp1 (Homo sapiens) (UniProt P08047); assay: ATG_Sp1_CIS: Attagene CIS-FACTORIAL HepG2 Assay for human Specificity Protein 1 (Sp1) (AID 2282961); settings: HepG2 Sp1 cis-reporter transcription, actives raise or lower the signal
Sequence of Transcription factor Sp1 (Homo sapiens) (P08047 whole entry, looked up): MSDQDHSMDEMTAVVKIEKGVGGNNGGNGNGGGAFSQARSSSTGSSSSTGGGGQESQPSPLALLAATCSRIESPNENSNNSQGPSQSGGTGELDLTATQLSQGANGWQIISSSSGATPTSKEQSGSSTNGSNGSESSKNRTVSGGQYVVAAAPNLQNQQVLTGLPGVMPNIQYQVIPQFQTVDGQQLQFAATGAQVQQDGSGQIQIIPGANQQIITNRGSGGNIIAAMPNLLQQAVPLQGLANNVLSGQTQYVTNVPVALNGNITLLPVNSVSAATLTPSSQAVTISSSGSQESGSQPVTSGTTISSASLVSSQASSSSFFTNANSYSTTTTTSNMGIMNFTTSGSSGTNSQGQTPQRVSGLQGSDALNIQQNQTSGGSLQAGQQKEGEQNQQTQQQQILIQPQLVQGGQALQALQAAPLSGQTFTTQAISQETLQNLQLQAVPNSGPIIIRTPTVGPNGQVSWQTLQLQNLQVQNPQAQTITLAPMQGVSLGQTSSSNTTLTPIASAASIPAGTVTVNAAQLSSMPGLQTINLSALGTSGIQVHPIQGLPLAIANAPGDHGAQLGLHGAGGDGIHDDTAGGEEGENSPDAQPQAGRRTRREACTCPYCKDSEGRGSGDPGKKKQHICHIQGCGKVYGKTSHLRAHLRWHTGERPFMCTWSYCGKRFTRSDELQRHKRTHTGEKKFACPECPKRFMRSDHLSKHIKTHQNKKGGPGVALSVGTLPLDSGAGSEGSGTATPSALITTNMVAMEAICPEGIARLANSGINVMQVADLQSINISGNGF
Procedure, shortened: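 Cells: HepG2, transiently transfected with cis-regulated multiplexed reporters. Exposure: 24 h. Detection: reporter transcripts amplified, fluorescently labeled, restriction-digested and sized by capillary electrophoresis. Analysis: bidirectional fit relative to DMSO.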

[7] = ATG_SREBP_CIS: Attagene CIS-FACTORIAL HepG2 Assay for human Sterol Regulatory Element Binding (SREBP) (AID 2282962); settings: HepG2 Attagene cis-factorial SREBP reporter, mRNA; actives raise or lower the signal
Procedure, shortened: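 Readout: fluorescent reporter-transcript peaks resolved by capillary electrophoresis after RT-PCR. Cells were human HepG2 carrying transfected cis-promoter reporter constructs, dosed for 24 h. Gain or loss of signal was fitted against DMSO controls.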

[8] = target: Signal transducer and activator of transcription 3 (Homo sapiens) (UniProt P40763); assay: ATG_STAT3_CIS: Attagene CIS-FACTORIAL HepG2 Assay for human Signal Transducer and Activator of Transcription 3 (STAT3) (AID 2282963); settings: HepG2, Attagene cis-factorial STAT3 reporter transcription; actives raise or lower the signal
Sequence of Signal transducer and activator of transcription 3 (Homo sapiens) (P40763 whole entry, looked up): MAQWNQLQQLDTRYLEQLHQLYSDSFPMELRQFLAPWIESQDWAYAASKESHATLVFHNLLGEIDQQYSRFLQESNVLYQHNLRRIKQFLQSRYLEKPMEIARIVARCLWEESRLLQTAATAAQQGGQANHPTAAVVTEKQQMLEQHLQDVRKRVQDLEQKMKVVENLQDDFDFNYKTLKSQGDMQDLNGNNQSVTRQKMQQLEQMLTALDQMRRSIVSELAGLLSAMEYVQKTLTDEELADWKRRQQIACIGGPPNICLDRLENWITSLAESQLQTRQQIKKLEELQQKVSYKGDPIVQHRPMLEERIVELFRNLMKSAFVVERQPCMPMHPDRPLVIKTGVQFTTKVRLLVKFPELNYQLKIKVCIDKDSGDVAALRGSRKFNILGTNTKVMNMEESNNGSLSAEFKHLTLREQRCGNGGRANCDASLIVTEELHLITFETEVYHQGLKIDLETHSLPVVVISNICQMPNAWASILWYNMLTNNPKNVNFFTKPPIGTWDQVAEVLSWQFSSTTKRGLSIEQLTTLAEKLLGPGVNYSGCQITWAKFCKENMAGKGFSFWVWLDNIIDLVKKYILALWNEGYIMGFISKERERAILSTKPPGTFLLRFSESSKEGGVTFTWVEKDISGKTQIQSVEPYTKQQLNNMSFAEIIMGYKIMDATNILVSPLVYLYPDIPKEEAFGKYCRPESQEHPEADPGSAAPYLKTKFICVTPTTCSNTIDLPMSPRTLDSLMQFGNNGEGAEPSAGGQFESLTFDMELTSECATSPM
Procedure, shortened: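 HepG2, MRTU-transfected, 24 h dosing. RNA → RT → PCR → FAM label → HpaI → CE. Bidirectional fit vs DMSO.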

[9] = ATG_TCF_b_cat_CIS: Attagene CIS-FACTORIAL HepG2 Assay for human T-Cell-Factor with beta-catenin (TCF/b-cat) (AID 2282965); settings: HepG2 TCF/beta-catenin cis-reporter transcription, actives raise or lower the signal
Procedure, shortened: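 HepG2 cells transiently transfected with multiple cis-promoter-regulated reporter transcription units, so endogenous transcription factor activity is measured. Reporter mRNA read 24 hours after dosing by RT-PCR, fluorescent labelling and capillary electrophoresis; bidirectional fitting against DMSO.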

[10] = ATG_TAL_CIS: Attagene CIS-FACTORIAL HepG2 Assay for human TAL Basal Promoter (AID 2282966); settings: HepG2 Attagene cis-factorial TAL promoter reporter; actives raise or lower the signal;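 note: background control endpoint measuring basal TAL promoter reporter mRNA not a specific factor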
Procedure, shortened: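 Endogenous transcription-factor activity is sensed in HepG2 cells through transfected cis-promoter reporter constructs. After 24 h dosing, reporter transcripts are quantified by RT-PCR and capillary electrophoresis. Gain or loss of signal is fitted relative to DMSO.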

[11] = ATG_TGFb_CIS: Attagene CIS-FACTORIAL HepG2 Assay for human Transforming Growth Factor (TGF) (AID 2282967); settings: HepG2 Attagene CIS TGFb reporter, mRNA transcription; actives raise or lower the signal
Procedure, shortened: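 Multiplexed cis-reporter HepG2 system, 24 h treatment; mRNA induction read by fluorescence after RT-PCR and CE; DMSO negative control, bidirectional curve fitting.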

[12] = target: Estrogen receptor (Homo sapiens) (UniProt P03372); assay: ATG_ERa_TRANS: Attagene TRANS-FACTORIAL HepG2 Assay for human Estrogen Receptor alpha (ERa) (AID 2282970; active = hit-call score of the fitted dose curve at least 0.9, where 1 is the maximum); settings: HepG2 Attagene TRANS ERa GAL4 reporter, mRNA
Sequence of Estrogen receptor (Homo sapiens) (P03372 whole entry, looked up, the tested form may be a part): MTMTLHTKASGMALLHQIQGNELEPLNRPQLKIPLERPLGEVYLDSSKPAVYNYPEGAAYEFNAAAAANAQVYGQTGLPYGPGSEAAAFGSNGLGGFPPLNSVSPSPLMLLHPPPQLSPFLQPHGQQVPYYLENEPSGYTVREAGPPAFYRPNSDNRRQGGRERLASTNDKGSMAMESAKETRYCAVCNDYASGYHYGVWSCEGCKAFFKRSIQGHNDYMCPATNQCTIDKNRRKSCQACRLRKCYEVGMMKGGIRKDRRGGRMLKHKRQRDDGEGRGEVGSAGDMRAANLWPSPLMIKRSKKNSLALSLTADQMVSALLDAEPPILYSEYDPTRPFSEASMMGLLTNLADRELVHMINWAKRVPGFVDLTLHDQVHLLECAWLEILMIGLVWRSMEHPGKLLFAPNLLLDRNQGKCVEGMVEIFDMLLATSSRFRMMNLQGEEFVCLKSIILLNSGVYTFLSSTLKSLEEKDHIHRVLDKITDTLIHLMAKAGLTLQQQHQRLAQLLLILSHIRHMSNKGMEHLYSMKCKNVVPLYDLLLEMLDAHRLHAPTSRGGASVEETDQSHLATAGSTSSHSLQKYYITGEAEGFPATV
Procedure, shortened: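 Transfected HepG2 cells carrying GAL4-UAS-driven reporter units were dosed for 24 hours. Total RNA was reverse-transcribed, reporter sequences PCR-amplified, FAM-labelled, HpaI-digested and resolved by capillary electrophoresis. Increases over DMSO control defined activity.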

[13] = target: X-box-binding protein 1 (Homo sapiens) (UniProt P17861); assay: ATG_Xbp1_CIS: Attagene CIS-FACTORIAL HepG2 Assay for human X-box Binding Protein 1 (XBP1) (AID 2282972); settings: HepG2 XBP1 cis-element reporter, Attagene multiplex; actives raise or lower the signal
Sequence of X-box-binding protein 1 (Homo sapiens) (P17861 whole entry, looked up, the tested form may be a part): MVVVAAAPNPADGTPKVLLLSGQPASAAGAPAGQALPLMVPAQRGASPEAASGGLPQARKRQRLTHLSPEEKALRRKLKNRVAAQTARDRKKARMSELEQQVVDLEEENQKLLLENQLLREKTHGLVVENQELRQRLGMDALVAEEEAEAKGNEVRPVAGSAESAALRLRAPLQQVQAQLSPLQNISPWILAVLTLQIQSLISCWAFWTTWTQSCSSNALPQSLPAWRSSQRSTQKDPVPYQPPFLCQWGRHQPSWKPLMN
Procedure, shortened: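 Read-out: fluorescent reporter mRNA fragments resolved by capillary electrophoresis after RT-PCR. Human HepG2 liver cells carried transfected cis-promoter reporter units and were exposed to chemicals for 24 hours. Gain or loss of signal fitted relative to DMSO baseline.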

[14] = ATG_M_19_TRANS: Attagene TRANS-FACTORIAL HepG2 Assay for M19 Transcription Factor (Internal Marker) (AID 2282974; active = hit-call score of the fitted dose curve at least 0.9, where 1 is the maximum); settings: HepG2 Attagene TRANS-FACTORIAL M19 internal marker reporter
Procedure, shortened: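 Reporter mRNA induction was measured in transfected HepG2 cells 24 h after dosing. Endpoint fitted upward relative to DMSO and serves as a background control within the multiplexed TRANS panel.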

[15] = ATG_TA_CIS: Attagene CIS-FACTORIAL HepG2 Assay for human TA Basal Promoter (AID 2282964); settings: HepG2 Attagene CIS-factorial TA basal promoter reporter; actives raise or lower the signal
Procedure, shortened: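 Cis-factorial format in HepG2: reporters report endogenous factors, not chimeric Gal4 fusions. After 24 h treatment, reporter transcripts were measured by RT-PCR-capillary electrophoresis fluorescence, analysed bidirectionally versus DMSO.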

[16] = ATG_VDRE_CIS: Attagene CIS-FACTORIAL HepG2 Assay for human Vitamin D Receptor Element (VDRE) (AID 2282968); settings: HepG2 VDRE cis-reporter transcription, actives raise or lower the signal
Procedure, shortened: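 Steps: transfect HepG2 with multiple reporter transcription units; dose chemicals 24 h; isolate RNA; RT-PCR; label with 6-FAM primer extension; HpaI digest; capillary electrophoresis. Curves fitted both directions against DMSO.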

[17] = ATG_GAL4_TRANS: Attagene TRANS-FACTORIAL HepG2 Assay for GAL4 (Internal Marker) (AID 2282976; active = hit-call score of the fitted dose curve at least 0.9, where 1 is the maximum); settings: HepG2 Attagene TRANS GAL4 internal marker reporter
Procedure, shortened: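 Fluorescence from capillary electrophoresis of labelled RT-PCR products quantifies reporter mRNA induction after 24 h dosing of HepG2 cells carrying transfected GAL4-UAS reporter transcription units. Vehicle DMSO serves as baseline.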

[18] = target: Estrogen-related receptor gamma (Homo sapiens) (UniProt P62508); assay: ATG_ERRg_TRANS: Attagene TRANS-FACTORIAL HepG2 Assay for human Estrogen-Related Receptor gamma (ERRg) (AID 2282977; active = hit-call score of the fitted dose curve at least 0.9, where 1 is the maximum;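 note: hits increase reporter signal over DMSO so potencies reflect activators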); settings: HepG2 Attagene TRANS reporter, ERRg transactivation
Sequence of Estrogen-related receptor gamma (Homo sapiens) (P62508 whole entry, looked up, the tested form may be a part): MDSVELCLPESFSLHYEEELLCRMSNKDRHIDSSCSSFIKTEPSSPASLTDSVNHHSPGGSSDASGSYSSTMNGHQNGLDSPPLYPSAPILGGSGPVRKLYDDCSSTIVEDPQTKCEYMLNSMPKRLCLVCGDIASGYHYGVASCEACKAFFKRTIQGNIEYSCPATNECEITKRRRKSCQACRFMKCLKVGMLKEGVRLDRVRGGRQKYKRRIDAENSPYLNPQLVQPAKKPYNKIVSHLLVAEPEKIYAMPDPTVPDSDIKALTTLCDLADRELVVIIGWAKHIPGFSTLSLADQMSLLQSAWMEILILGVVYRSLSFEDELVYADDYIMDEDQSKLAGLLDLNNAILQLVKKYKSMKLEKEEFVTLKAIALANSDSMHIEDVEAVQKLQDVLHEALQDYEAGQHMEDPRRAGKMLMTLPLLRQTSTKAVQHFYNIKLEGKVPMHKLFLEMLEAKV
Procedure, shortened: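 Induction of reporter transcripts through a chimeric NR-Gal4 protein is quantified in transfected human HepG2 liver cells after 24 h chemical exposure, using RT-PCR with capillary electrophoresis detection and DMSO as baseline.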

[19] = target: Nuclear receptor subfamily 1 group I member 3 (Homo sapiens) (UniProt Q14994); assay: ATG_CAR_TRANS: Attagene TRANS-FACTORIAL HepG2 Assay for human Constitutive Androstane Receptor (CAR) (AID 2282969; active = hit-call score of the fitted dose curve at least 0.9, where 1 is the maximum;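 note: activators raise reporter mRNA above DMSO so AC50 marks induction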); settings: HepG2 Attagene TRANS-FACTORIAL CAR reporter
Sequence of Nuclear receptor subfamily 1 group I member 3 (Homo sapiens) (Q14994 whole entry, looked up, the tested form may be a part): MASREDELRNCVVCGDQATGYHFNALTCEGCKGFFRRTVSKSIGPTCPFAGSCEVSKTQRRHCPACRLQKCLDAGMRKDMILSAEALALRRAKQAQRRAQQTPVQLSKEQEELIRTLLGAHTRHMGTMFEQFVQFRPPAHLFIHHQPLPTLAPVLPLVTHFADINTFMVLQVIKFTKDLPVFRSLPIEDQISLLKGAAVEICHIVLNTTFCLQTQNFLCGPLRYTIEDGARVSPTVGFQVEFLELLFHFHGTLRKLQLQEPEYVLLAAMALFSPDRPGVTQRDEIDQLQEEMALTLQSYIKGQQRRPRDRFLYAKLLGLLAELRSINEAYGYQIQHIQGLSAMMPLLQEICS
Procedure, shortened: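 Steps: transient transfection of HepG2 with multiple GAL4-UAS reporter units; 24 h compound incubation; RNA isolation, RT-PCR, 6-FAM primer extension, HpaI digest; capillary electrophoresis. Gain-of-signal relative to DMSO negative control.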

[20] = target: Steroid hormone receptor ERR1 (Homo sapiens) (UniProt P11474); assay: ATG_ERRa_TRANS: Attagene TRANS-FACTORIAL HepG2 Assay for human Estrogen-Related Receptor alpha (ERRa) (AID 2282971; active = hit-call score of the fitted dose curve at least 0.9, where 1 is the maximum); settings: HepG2 Attagene TRANS reporter, ERRa transactivation
Sequence of Steroid hormone receptor ERR1 (Homo sapiens) (P11474 whole entry, looked up, the tested form may be a part): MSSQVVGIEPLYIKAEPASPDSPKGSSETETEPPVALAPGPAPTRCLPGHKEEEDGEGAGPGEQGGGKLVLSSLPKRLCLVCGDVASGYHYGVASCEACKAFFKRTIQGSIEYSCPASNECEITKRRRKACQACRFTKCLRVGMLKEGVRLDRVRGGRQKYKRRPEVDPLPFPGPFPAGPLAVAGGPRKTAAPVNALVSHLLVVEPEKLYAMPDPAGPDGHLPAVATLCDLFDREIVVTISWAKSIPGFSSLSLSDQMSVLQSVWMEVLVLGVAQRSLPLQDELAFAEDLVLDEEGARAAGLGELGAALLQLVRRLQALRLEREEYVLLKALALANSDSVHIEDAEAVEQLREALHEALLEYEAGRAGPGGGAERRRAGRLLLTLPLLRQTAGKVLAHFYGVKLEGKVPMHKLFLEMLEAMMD
Procedure, shortened: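 HepG2 cells were transiently transfected with multiple GAL4-UAS reporter units, then dosed with compound for 24 h. Total RNA was reverse-transcribed, reporter cDNA PCR-amplified and fluorescently labelled, and fragments resolved by capillary electrophoresis; induction was compared with DMSO.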

Measured: AC50

Cc1ccc(S)cc1
active: [9] 24.4 µM | [12] 25.4 µM | [13] 53.5 µM
not listed: [15] | [16] | [17] | [18] | [19] | [20]
inactive: all other assays above

Nc1cc(N)cc(C(=O)O)c1
not listed: [6] | [8] | [18] | [19] | [20]
inactive: all other assays above

CSc1nnc(C(C)(C)C)c(=O)[nH]1
not listed: [6] | [12] | [17] | [18] | [19] | [20]
inactive: all other assays above

C=C(C)C(=O)NCCCN(C)C
not listed: [6] | [10] | [12] | [18] | [19] | [20]
inactive: all other assays above

C=CC(C)(O)CCC=C(C)CCC=C(C)C (stereo unspecified)
active: [1] 134 µM | [2] 9.06 µM | [5] 148 µM | [6] 161 µM | [7] 114 µM | [8] 100 µM | [11] 187 µM | [13] 120 µM
inactive: [3] | [4] | [9]

N#Cc1nc(Cl)c(Cl)c(Cl)c1Cl
inactive: [3] | [4] | [6] | [15] | [10] | [11] | [18]
active: [1] 5.32 µM | [2] 5.5 µM | [5] 5.26 µM | [7] 5.74 µM | [9] 3.82 µM | [16] 4.14 µM | [13] 5.85 µM

CCCCCCCCCCCCN
active: [7] 18.1 µM
not listed: [6] | [12] | [15] | [16] | [17] | [18] | [20]
inactive: all other assays above

CCCC(=O)C(C)=O
active: [2] 16.2 µM
not listed: [6] | [12] | [14] | [17]
inactive: all other assays above

CCCCCOC(=O)CCC
not listed: [10] | [12] | [15] | [16] | [20]
inactive: all other assays above

CC(C)(C)NC(N)=O
not listed: [8] | [10] | [14] | [18] | [20]
inactive: all other assays above
